{"source": "PubChem BioAssay"}
{"assay": "small molecules captured by biotinylated probe aFSTL3 – biochemical, small-molecule microarray, fluorescence 635/667, stem cell growth factor project, primary screen (AID 1064);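 note: measures binding of the biotinylated anti-FSTL3 antibody to printed compounds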", "conditions": "higher = more signal"}
{"smiles": "CCN1C(=O)[C@H]2[C@H]3[C@H](O)[C@H](O)CC(=NO[C@@H](C)c4cc(-c5c(C)cc(C)cc5C)no4)[C@@H]3CC[C@H]2C1=O", "composite z-score": -0.558}
{"smiles": "O=C(NN=C1C[C@@H](O)[C@@H](O)[C@@H]2[C@@H]3C(=O)N(c4ccc(F)cc4F)C(=O)[C@@H]3CC[C@H]12)OCc1ccccc1", "composite z-score": 0.0775}
{"smiles": "CC#CCOCCC=C1c2ccccc2[C@@H](OC)[C@@H]1C", "composite z-score": -0.35}
{"smiles": "CC(CCC(=O)OC[C@H]1O[C@H](C#Cc2ccccc2)C=C[C@@H]1Oc1ccc(C)cc1)=NO[C@H](C)c1cn([C@@H]2COC[C@H]2O)nn1", "composite z-score": -0.484}
{"smiles": "COC(=O)[C@@H]1CC[C@H](C)[C@@H](c2ccc(C)cc2)N1C(=O)c1ccc(C=NOC[C@H]2O[C@H](c3ccccc3)C=C[C@@H]2Oc2ccc(OC)cc2)cc1", "composite z-score": -0.462}
{"smiles": "CC(=O)OC[C@H]1O[C@@H](ON=C2[C@H]3CCn4c(=O)n(-c5ccccc5)c(=O)n4[C@H]3[C@H](O)[C@@H]3O[C@H]23)[C@H](OC(C)=O)[C@@H](OC(C)=O)[C@@H]1OC(C)=O", "composite z-score": -0.512}
{"assay": "binders from COS7 lysate, DM2A8 probe, primary screen, torsin A project, cell lysate, small-molecule microarray, fluorescence 635/667 (AID 1065)", "conditions": "higher = more signal, COS7 lysate expressing mutant human TOR1A"}
{"smiles": "COc1ccc(COC(=O)NN=C2C[C@@H](O)[C@@H](O)[C@@H]3[C@@H]4C(=O)N(C[C@@H]5CCCO5)C(=O)[C@@H]4CC[C@H]23)cc1", "composite z-score": 0.326}
{"smiles": "CCOC(=O)[C@H](Cc1ccccc1)NC(=O)CCC1CC(OC(=O)NCCc2ccc(F)cc2)CC2(CCCC(COC(=O)NCCC(C)C)O2)O1", "note": "(some centres not stated)", "composite z-score": 0.813}
{"smiles": "COC(=O)CC=C[C@@H](C)[C@@H](C=NOC[C@@H](O)[C@H]1O[C@@H]2OC(C)(C)O[C@@H]2[C@H]1O)OC", "composite z-score": 0.937}
{"smiles": "C[C@]12CCC3c4ccc(OCC5CO5)cc4CCC3C1CC[C@@H]2O", "note": "(some centres not stated)", "composite z-score": 0.258}
{"smiles": "CCOC(=O)CCN1C(=O)[C@H]2[C@H]3[C@H](O)[C@H](O)CC(=NO[C@@H]4O[C@H](CO)[C@@H](O)[C@H](O)[C@H]4O)[C@@H]3CC[C@H]2C1=O", "composite z-score": 1.86}
{"smiles": "CC(CCN1CCCCc2nc(C)c(C)cc21)=NO[C@H](C)c1cn([C@@H]2COC[C@H]2O)nn1", "composite z-score": 2.25}
{"smiles": "COc1ccc(COC(=O)NN=C2C[C@@H](O)[C@@H](O)[C@@H]3[C@@H]4C(=O)N(c5cccc(Oc6ccccc6)c5)C(=O)[C@@H]4CC[C@H]23)cc1", "composite z-score": -0.379}
{"smiles": "CC=CC1=C(CO)[C@H](O)[C@H]2O[C@H]2[C@@H]1O", "composite z-score": 0.112}
{"smiles": "CC1(C)O[C@H]2OC([C@H](O)CON3C(=O)c4ccccc4C3=O)[C@H](O)[C@H]2O1", "note": "(some centres not stated)", "composite z-score": -0.0068}
{"smiles": "CCOC(=O)NN=C1C[C@@H](O)[C@@H](O)[C@@H]2[C@@H]3C(=O)N(CC)C(=O)[C@@H]3CC[C@H]12", "composite z-score": 0.36}
{"smiles": "CC(=O)OC[C@H]1O[C@@H](ON=C(C)CCC(=O)OC[C@H]2O[C@H](C#Cc3ccccc3)C=C[C@@H]2Oc2ccc(C)cc2)[C@H](OC(C)=O)[C@@H](OC(C)=O)[C@@H]1OC(C)=O", "composite z-score": 0.745}
{"smiles": "Cc1cc2c(nc1C)CCCCN2CC(O)CN1CCCc2nc(-c3ccc(Br)cc3)ccc21", "note": "(configuration not stated)", "composite z-score": 0.514}
{"smiles": "CCOC(=O)CCN1C(=O)[C@H]2[C@H]3[C@H](O)[C@H](O)CC(=NOCC=C(C)CCC=C(C)C)[C@@H]3CC[C@H]2C1=O", "composite z-score": 1.13}
{"smiles": "CC(=O)OC[C@H]1O[C@@H](ON=C(C)CCN2CCCCc3nc(C)c(C)cc32)[C@H](OC(C)=O)[C@@H](OC(C)=O)[C@@H]1OC(C)=O", "composite z-score": 0.515}
{"smiles": "CC(=O)OC[C@H]1O[C@H](CCON=C(C)C)C=C[C@@H]1OC(C)=O", "composite z-score": -0.224}
{"smiles": "CCCNC(=O)OC[C@H]1O[C@H](CCON=C[C@@H](NS(=O)(=O)c2ccc(C)cc2)[C@H](C)C=CCC(=O)OC)C=C[C@@H]1Oc1ccc(OC)cc1", "composite z-score": 0.724}
{"smiles": "CCCC[C@H]1CN2[C@@H](CC[C@@H](C)[C@@H]2c2ccc(Br)cc2)C(=O)O1", "composite z-score": 0.389}
{"smiles": "CCC1=NOC(CCC2CC(OC(=O)NCc3cccc4c3OCO4)CC3(CCCC(COC(=O)NCCc4ccc(Cl)cc4)O3)O2)C1", "note": "(configuration not stated)", "composite z-score": 0.0253}
{"smiles": "COc1ccc(O[C@H]2C=C[C@@H](C#Cc3ccccc3)O[C@@H]2CO)cc1", "composite z-score": 0.0018}
{"smiles": "CC(C)CON=C1[C@H]2CCn3c(=O)n(C)c(=O)n3[C@H]2[C@H](O)[C@@H]2O[C@H]12", "composite z-score": -0.0908}
{"smiles": "COC(=O)[C@@H]1CC[C@H](C)[C@@H](c2ccc(Br)cc2)N1C[C@@H](O)CN=[N+]=[N-]", "composite z-score": 0.054}
{"smiles": "COC(=O)[C@H](C)NC(=O)CCC1CC(OC(=O)NCCc2ccc(F)cc2)CC2(CCCC(COC(=O)NCc3ccccc3)O2)O1", "note": "(some centres not stated)", "composite z-score": -0.126}
{"smiles": "O=C1C[C@H](c2ccccc2)[C@H](c2ccc(Br)cc2)O1", "composite z-score": 0.246}
{"smiles": "COc1ccc(O[C@H]2C=C[C@@H](c3ccccc3)O[C@@H]2COC(=O)CCC(C)=NOC[C@@H](O)COCc2ccco2)cc1", "composite z-score": -1.81}
{"smiles": "O=C1[C@H]2[C@H]3[C@H](O)[C@H](O)CC(=NOCc4ccccc4)[C@@H]3CC[C@H]2C(=O)N1c1cccc(Oc2ccccc2)c1", "composite z-score": 0.101}
{"smiles": "O=C1[C@H]2[C@H]3[C@H](O)[C@H](O)CC(=NOC[C@@H](O)COCc4ccco4)[C@@H]3CC[C@H]2C(=O)N1Cc1ccc2c(c1)OCO2", "composite z-score": 2.39}
{"smiles": "CCOC(=O)[C@H](CC(C)C)NC(=O)CCC1CC(OC(=O)NCc2ccc3c(c2)OCO3)CC2(CCCC(COC(=O)NCc3ccccc3)O2)O1", "note": "(some centres not stated)", "composite z-score": 0.01}
{"smiles": "O=C1C2=CC[C@H]3C(=O)N(C4CCCCC4)C(=O)[C@H]3[C@H]2[C@H](O)[C@@H]2O[C@H]12", "composite z-score": -2.14}
{"smiles": "C=CCOCC1CN2[C@@H](CC[C@@H](C)[C@@H]2c2ccc(Br)cc2)C(=O)O1", "note": "(some centres not stated)", "composite z-score": 0.0527}
{"smiles": "CCOC(=O)[C@H](Cc1ccccc1)NC(=O)CCC1CC(OC(=O)NCc2ccc3c(c2)OCO3)CC2(CCCC(COC(=O)NCCOc3ccccc3)O2)O1", "note": "(some centres not stated)", "composite z-score": 0.474}
{"smiles": "CCN1C(=O)[C@H]2[C@H]3[C@H](O)[C@H](O)CC(=NO[C@@H](C)c4cc(-c5c(C)cc(C)cc5C)no4)[C@@H]3CC[C@H]2C1=O", "composite z-score": 1.13}
{"smiles": "O=C(NN=C1C[C@@H](O)[C@@H](O)[C@@H]2[C@@H]3C(=O)N(c4ccc(F)cc4F)C(=O)[C@@H]3CC[C@H]12)OCc1ccccc1", "composite z-score": 1.04}
{"smiles": "CC#CCOCCC=C1c2ccccc2[C@@H](OC)[C@@H]1C", "composite z-score": 0.575}
{"smiles": "CC(CCC(=O)OC[C@H]1O[C@H](C#Cc2ccccc2)C=C[C@@H]1Oc1ccc(C)cc1)=NO[C@H](C)c1cn([C@@H]2COC[C@H]2O)nn1", "composite z-score": 0.522}
{"smiles": "COC(=O)[C@@H]1CC[C@H](C)[C@@H](c2ccc(C)cc2)N1C(=O)c1ccc(C=NOC[C@H]2O[C@H](c3ccccc3)C=C[C@@H]2Oc2ccc(OC)cc2)cc1", "composite z-score": -0.24}
{"smiles": "CC(=O)OC[C@H]1O[C@@H](ON=C2[C@H]3CCn4c(=O)n(-c5ccccc5)c(=O)n4[C@H]3[C@H](O)[C@@H]3O[C@H]23)[C@H](OC(C)=O)[C@@H](OC(C)=O)[C@@H]1OC(C)=O", "composite z-score": 0.617}
